Measured values taken from PubChem BioAssay (Tox21).
Where “and” joins values, the source holds several entries; their conditions need not be identical. Identical values can stand only once. Inconclusive results are not listed. Calls of active or inactive are those of the source. Unless noted, calls come from the whole dose curve; as a rule, active = well fitted curve in the direction sought with a large enough effect in the repeat runs; inconclusive = weak or mixed curves; inactive = no such curve, though single readings can be large; an effect the other way counts as inactive or inconclusive.

What was measured:
[1] = qHTS assay to test for compound auto fluorescence at 535 nm (green) in HEK293 cells (AID 720680); note: % is set by controls: 0 for no effect and ±100 for the full control effect
[2] = qHTS assay to test for compound auto fluorescence at 460 nm (blue) in HEK293 cell free culture (AID 720681); note: % is set by controls: 0 for no effect and ±100 for the full control effect
How it was run: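 Blue fluorescence (Ex 405/Em 460 nm, triamterene-equivalent) was read immediately after pin transfer of compound or DMSO into medium (DMEM, 10% FBS) without cells.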

[3] = qHTS assay to test for compound auto fluorescence at 535 nm (green) in HEK293 cell free culture (AID 720682); note: % is set by controls: 0 for no effect and ±100 for the full control effect
How it was run: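 Using fluorescein as calibrant, autofluorescence was quantified at 485/535 nm in cell-free DMEM containing 10% FBS after pintool addition of compound or vehicle.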

[4] = qHTS assay to test for compound auto fluorescence at 590 nm (red) in HEK293 cell free culture (AID 720683); note: % is set by controls: 0 for no effect and ±100 for the full control effect
How it was run: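 Red-channel autofluorescence of compounds in culture medium (DMEM, 10% FBS), no cells, measured at 540/590 nm. Rose Bengal sodium is the reference fluorophore for equivalence.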

[5] = qHTS assay to test for compound auto fluorescence at 590 nm (red) in HepG2 cell free culture (AID 720684); note: % is set by controls: 0 for no effect and ±100 for the full control effect
How it was run: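 Cell-free; medium MEM + 10% FBS; compound or DMSO added by pintool; read Ex 540/Em 590 nm; Rose Bengal sodium as red reference fluorophore.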

[6] = qHTS assay to test for compound auto fluorescence at 460 nm (blue) in HepG2 cell free culture (AID 720685); note: % is set by controls: 0 for no effect and ±100 for the full control effect
How it was run: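 Cell-free plates of MEM plus 10% FBS received 23 nL compound or DMSO vehicle; blue-channel (405/460 nm) intensity scored against triamterene as reference fluorophore.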

[7] = qHTS assay to test for compound auto fluorescence at 535 nm (green) in HepG2 cell free culture (AID 720686); note: % is set by controls: 0 for no effect and ±100 for the full control effect
[8] = qHTS assay to test for compound auto fluorescence at 460 nm (blue) in HepG2 cells (AID 720687); note: % is set by controls: 0 for no effect and ±100 for the full control effect
How it was run: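 Blue-channel autofluorescence (Ex/Em 405/460 nm, triamterene-equivalent) was measured after 1 hr compound exposure at 37 C, 5% CO2. Cells were HepG2, plated overnight at 37 C in MEM plus 10% FBS.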

[9] = qHTS assay to identify small molecule antagonists of the glucocorticoid receptor (GR) signaling pathway - cell viability counter screen (AID 720693); note: nearly all actives have a fitted effect of over 55% in size; note: potency is the fitted concentration of half-maximal effect
[10] = qHTS assay for identifying genotoxic compounds that show differential cytotoxicity against isogenic chicken DT40 cell lines with known DNA damage response pathways - Rev3 mutant cell line (AID 743014); note: nearly all actives have a fitted effect of over 55% in size; note: potency is the fitted concentration of half-maximal effect
[11] = qHTS assay for identifying genotoxic compounds that show differential cytotoxicity against isogenic chicken DT40 cell lines with known DNA damage response pathways - Rad54/Ku70 mutant cell line (AID 743015); note: nearly all actives have a fitted effect of over 60% in size; note: potency is the fitted concentration of half-maximal effect
[12] = qHTS assay to identify small molecule antagonists of the androgen receptor (AR) signaling pathway - cell viability counter screen (AID 743033; note: nearly all actives have a fitted effect of over 45% in size; note: potency is the fitted concentration of half-maximal effect)
[13] = target: Androgen receptor (Homo sapiens) (UniProt P10275); assay: qHTS assay to identify small molecule agonists of the androgen receptor (AR) signaling pathway using the MDA cell line (AID 743040; note: % is set by controls: 0 for no effect and ±100 for the full control effect; nearly all actives have a fitted effect of over 20% in size)
Androgen receptor (Homo sapiens), sequence (P10275 whole entry, looked up): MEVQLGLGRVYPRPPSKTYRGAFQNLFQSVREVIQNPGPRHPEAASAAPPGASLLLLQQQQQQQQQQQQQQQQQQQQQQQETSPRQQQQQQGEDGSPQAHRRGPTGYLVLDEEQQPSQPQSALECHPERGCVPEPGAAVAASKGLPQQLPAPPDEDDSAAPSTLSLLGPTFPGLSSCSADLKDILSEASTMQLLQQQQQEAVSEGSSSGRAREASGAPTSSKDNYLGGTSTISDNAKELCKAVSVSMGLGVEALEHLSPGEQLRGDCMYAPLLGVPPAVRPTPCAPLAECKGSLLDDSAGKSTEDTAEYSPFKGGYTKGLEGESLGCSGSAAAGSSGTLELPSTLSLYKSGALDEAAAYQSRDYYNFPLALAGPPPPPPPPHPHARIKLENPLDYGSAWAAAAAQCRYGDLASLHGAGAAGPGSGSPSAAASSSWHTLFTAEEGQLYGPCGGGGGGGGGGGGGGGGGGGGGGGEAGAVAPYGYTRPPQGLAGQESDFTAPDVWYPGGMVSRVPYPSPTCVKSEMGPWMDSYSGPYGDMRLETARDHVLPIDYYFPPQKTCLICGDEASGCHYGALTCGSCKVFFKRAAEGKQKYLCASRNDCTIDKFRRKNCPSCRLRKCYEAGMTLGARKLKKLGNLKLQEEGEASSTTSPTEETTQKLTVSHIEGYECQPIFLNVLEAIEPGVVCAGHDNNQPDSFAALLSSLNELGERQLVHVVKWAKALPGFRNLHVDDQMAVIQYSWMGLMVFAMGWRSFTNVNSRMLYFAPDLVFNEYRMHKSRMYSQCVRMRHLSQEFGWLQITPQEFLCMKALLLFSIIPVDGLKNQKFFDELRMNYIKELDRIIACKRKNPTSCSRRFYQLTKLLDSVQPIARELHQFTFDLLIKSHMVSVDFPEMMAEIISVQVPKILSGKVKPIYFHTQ
How it was run: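 Luciferase agonist assay: 16 h compound exposure at 37C without CO2 in MDA-kb2 AR-luc cells, whose MMTV promoter responds to both AR and GR. Luminescence measured after 30 min room-temperature incubation with ONE-Glo.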

[14] = target: Androgen receptor (Homo sapiens) (UniProt P10275); assay: qHTS assay to identify small molecule antagonists of the androgen receptor (AR) signaling pathway using the MDA cell line (AID 743042; note: nearly all actives have a fitted effect of over 55% in size; note: potency is the fitted concentration of half-maximal effect)
How it was run: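 Antagonist mode: compounds plus R1881 agonist added to MDA-kb2 AR-luc cells, incubated 16 h at 37C. Luciferase reporter luminescence quantified, with multiplexed CellTiter-Fluor readout for cell viability.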

[15] = qHTS assay to identify small molecule antagonists of the thyroid receptor (TR) signaling pathway - cell viability counter screen (AID 743064); note: nearly all actives have a fitted effect of over 50% in size; note: potency is the fitted concentration of half-maximal effect
How it was run: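 Counter screen for cytotoxicity: compound plus T3 (1 nM final) on GH3.TRE-Luc cells, 23.5 h at 37 °C, then fluorescence viability readout with CellTiter-Fluor.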

[16] = qHTS assay to identify small molecule antagonists of the androgen receptor (AR) signaling pathway using the MDA cell line - cell viability counter screen (AID 743041; note: nearly all actives have a fitted effect of over 45% in size; note: potency is the fitted concentration of half-maximal effect)
How it was run: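 Viability read by CellTiter-Fluor fluorescence in the same wells as the antagonist screen, added after 15.5 h of a 16 h, 37C exposure. Human breast carcinoma MDA-kb2 AR-luc cells, compounds co-dosed with agonist R1881.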

[17] = target: Glucocorticoid receptor (Homo sapiens) (UniProt P04150); assay: qHTS assay to identify small molecule agonists of the glucocorticoid receptor (GR) signaling pathway (AID 720691; active = well fitted activation curve with a large enough effect in the signal ratio in the repeat runs, not every such curve was filed as active; the % refers to the signal ratio; note: potency is the fitted concentration of half-maximal effect); conditions: GR-bla HeLa, beta-lactamase reporter ratio, 18 h; activation: at 62.4 µM (top of the series)
Glucocorticoid receptor (Homo sapiens), sequence (P04150 whole entry, looked up): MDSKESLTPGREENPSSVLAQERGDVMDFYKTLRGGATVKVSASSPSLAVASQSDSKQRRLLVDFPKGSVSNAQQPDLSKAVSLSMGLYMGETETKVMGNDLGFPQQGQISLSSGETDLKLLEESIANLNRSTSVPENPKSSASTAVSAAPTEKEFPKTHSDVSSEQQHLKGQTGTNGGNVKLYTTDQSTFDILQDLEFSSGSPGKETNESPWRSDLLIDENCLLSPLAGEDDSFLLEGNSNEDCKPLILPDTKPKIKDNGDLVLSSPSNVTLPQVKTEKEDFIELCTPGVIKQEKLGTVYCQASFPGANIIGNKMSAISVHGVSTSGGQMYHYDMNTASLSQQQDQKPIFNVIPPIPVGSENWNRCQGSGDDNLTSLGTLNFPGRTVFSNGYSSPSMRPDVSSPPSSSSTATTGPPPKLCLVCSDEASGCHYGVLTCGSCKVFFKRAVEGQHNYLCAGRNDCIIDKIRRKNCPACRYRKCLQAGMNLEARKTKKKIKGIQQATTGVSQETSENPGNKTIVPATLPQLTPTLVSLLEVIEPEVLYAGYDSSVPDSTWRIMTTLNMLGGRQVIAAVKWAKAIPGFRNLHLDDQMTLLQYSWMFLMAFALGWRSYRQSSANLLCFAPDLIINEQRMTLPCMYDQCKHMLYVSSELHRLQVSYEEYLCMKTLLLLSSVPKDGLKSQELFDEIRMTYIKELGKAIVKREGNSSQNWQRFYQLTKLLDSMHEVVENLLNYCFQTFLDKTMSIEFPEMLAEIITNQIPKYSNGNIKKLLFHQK
How it was run: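 Cells: GR-bla HeLa, endogenous GR with stably integrated GRE-beta-lactamase reporter. Treatment 18 h, 37 C, compounds delivered in DMSO. Detection via LiveBLAzer B/G FRET substrate, 2 h RT, fluorescence intensity.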

[18] = qHTS assay for identifying genotoxic compounds that show differential cytotoxicity against isogenic chicken DT40 cell lines with known DNA damage response pathways - wild type cell line (AID 743012); note: nearly all actives have a fitted effect of over 60% in size; note: potency is the fitted concentration of half-maximal effect
How it was run: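 Luminescent ATP viability signal (CellTiter-Glo, 30 min RT) recorded after wild type DT40 cells were incubated with compounds for 40 h at 37 C/5% CO2.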

[19] = target: Glucocorticoid receptor (Homo sapiens) (UniProt P04150); assay: qHTS assay to identify small molecule antagonists of the glucocorticoid receptor (GR) signaling pathway (AID 720692; active = well fitted inhibition curve with a large enough effect in the signal ratio in the repeat runs, not every such curve was filed as active; the % refers to the signal ratio; note: potency is the fitted concentration of half-maximal effect)
How it was run: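 Quantitative HTS in antagonist format: HeLa cells expressing endogenous GR and a stably integrated GRE-bla reporter, stimulated with 5 nM dexamethasone (final) alongside test compounds for 18 h.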

[20] = target: Androgen receptor (Homo sapiens) (UniProt P10275); assay: qHTS assay to identify small molecule antagonists of the androgen receptor (AR) signaling pathway (AID 743035; active = well fitted inhibition curve with a large enough effect in the signal ratio in the repeat runs, not every such curve was filed as active; the % refers to the signal ratio; note: potency is the fitted concentration of half-maximal effect)
How it was run: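 Quantitative HTS of the Tox21 10K library used HEK293 AR-UAS-bla cells stimulated with R1881 alongside compound for 16 h at 37C, followed by beta-lactamase FRET detection (LiveBLAzer B/G, 2 h, RT).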

COc1ccc(Cc2nccc3cc(OC)c(OC)cc23)cc1OC
inactive: fluorescence, % of fluorescein [1] -0.0425% [at 18.6 µM] | fluorescence, % of fluorescent control [2] -0.0156% [at 18.6 µM] | activity change [3] -0.0465% [at 18.6 µM] | fluorescence, % of fluorescent control [4] -0.0177% [at 18.6 µM] | fluorescence, % of Rose Bengal [5] -0.262% [at 18.6 µM] | fluorescence, % of fluorescent control [6] 0.0281% [at 18.6 µM] | fluorescence, % of fluorescein control [7] -0.0438% [at 18.6 µM] | fluorescence, % of fluorescent control [8] -0.0587% [at 18.6 µM] | Potency [9] | Potency [12] | outcome [13] | Potency [15]
active: Potency [10] 9.02 µM | Potency [11] 7.17 µM | Potency [14] 9.02 µM

CCNS(=O)(=O)C(F)(F)C(F)(F)C(F)(F)C(F)(F)C(F)(F)C(F)(F)C(F)(F)C(F)(F)F
inactive: outcome [1] | Potency [2] | outcome [3] | outcome [4] | outcome [5] | Potency [6] | Potency [7] | Potency [8] | Potency [9] | Potency [12] | outcome [13] | Potency [16] | Potency [14] | Potency [15]

CC(C)C(Br)C(=O)NC(N)=O (configuration not stated)
inactive: outcome [1] | Potency [2] | outcome [3] | outcome [4] | outcome [5] | Potency [6] | Potency [7] | Potency [8] | Potency [9] | Potency [10] | Potency [11] | Potency [12] | Potency [16] | Potency [15]

c1ccc2c(c1)cc1ccc3cccc4ccc2c1c34
inactive: outcome [1] | Potency [2] | outcome [3] | outcome [4] | outcome [5] | Potency [7] | Potency [18] | Potency [10] | Potency [11] | Potency [12]
active: Potency [17] 25 µM [fluorescent]

CC(Cc1ccc2c(c1)OCO2)NO (configuration not stated)
inactive: outcome [1] | Potency [2] | outcome [3] | outcome [4] | Potency [6] | Potency [7] | Potency [8] | Potency [17] | Potency [9] | Potency [18] | Potency [10] | Potency [11] | Potency [12] | Potency [16] | Potency [15]

NC1CCC(CC2CCC(N)CC2)CC1 (configuration not stated)
inactive: outcome [1] | Potency [2] | outcome [3] | outcome [4] | Potency [6] | Potency [7] | Potency [8] | Potency [17] | Potency [19] | Potency [9] | Potency [12] | Potency [15]
active: Potency [16] 47.7 µM

O=S(=O)(NS(=O)(=O)C(F)(F)F)C(F)(F)F
inactive: outcome [1] | Potency [2] | outcome [3] | outcome [4] | outcome [5] | Potency [6] | Potency [7] | Potency [8] | Potency [18] | Potency [10] | Potency [11] | Potency [12] | Potency [16] | Potency [15]

O=C1C(Cl)=C(Cl)C(=O)C(Cl)=C1Cl
active: Potency [19] 30.9 µM | Potency [9] 38.9 µM | Potency [10] 8.6 µM and 6.86 µM | Potency [11] 17.2 µM and 8.63 µM | Potency [12] 17.3 µM and 21.9 µM | Potency [14] 34.2 µM and 30.6 µM | Potency [15] 15.3 µM and 13.7 µM
inactive: outcome [1] | Potency [2] | outcome [3] | outcome [4] | Potency [6] | Potency [7] | Potency [8] | Potency [17] | outcome [13]

O=S1OCC2C(CO1)C1(Cl)C(Cl)=C(Cl)C2(Cl)C1(Cl)Cl (configuration not stated)
active: Potency [18] 54.5 µM and 24.3 µM | Potency [10] 30.7 µM and 34.3 µM | Potency [11] 48.6 µM and 48.5 µM | Potency [12] 49 µM | Potency [20] 38.9 µM and 48.9 µM | Potency [15] 61.2 µM and 54.4 µM
inactive: outcome [1] | Potency [2] | outcome [3] | outcome [4] | outcome [5] | Potency [6] | Potency [7] | Potency [8] | outcome [13] | Potency [16]

N#Cc1sc2c(=O)c3ccccc3c(=O)c=2sc1C#N
active: Potency [9] 0.49 µM | Potency [10] 0.433 µM | Potency [11] 0.77 µM | Potency [12] 13.8 µM | Potency [20] 9.77 µM | Potency [16] 1.37 µM | Potency [14] 0.306 µM | Potency [15] 24.3 µM
inactive: outcome [1] | Potency [2] | outcome [3] | outcome [4] | Potency [6] | Potency [7] | Potency [8] | outcome [13]

ClC1=C(Cl)[C@]2(Cl)[C@@H]3[C@H]4C[C@H]([C@@H]5O[C@H]45)[C@@H]3[C@@]1(Cl)C2(Cl)Cl
active: Potency [18] 29.8 µM and 27.3 µM | Potency [10] 9.68 µM
inactive: outcome [1] | Potency [2] | outcome [3] | outcome [4] | Potency [6] | Potency [7] | Potency [8] | Potency [17] | Potency [19] | Potency [9] | Potency [12] | Potency [16]

CC(C)=CCN1CC[C@@]2(C)c3cc(O)ccc3C[C@@H]1[C@@H]2C
active: Potency [10] 26.9 µM | Potency [11] 60.2 µM
inactive: outcome [1] | Potency [2] | outcome [3] | outcome [4] | outcome [5] | Potency [6] | Potency [7] | Potency [8] | Potency [9] | Potency [12]

O.O.O.O.O.O.O=S(=O)([O-])[O-].[Ni+2]
inactive: outcome [1] | Potency [2] | outcome [3] | outcome [4] | outcome [5] | Potency [6] | Potency [7] | Potency [8] | Potency [9] | Potency [12] | Potency [16] | Potency [15]
active: Potency [10] 26.1 µM

CC(=O)[O-].CC(=O)[O-].[Co+2]
inactive: outcome [1] | Potency [2] | outcome [3] | outcome [4] | outcome [5] | Potency [6] | Potency [7] | Potency [8] | Potency [9] | Potency [18] | Potency [10] | Potency [12] | Potency [16] | Potency [15]
